# esBAF inh: blocks esBAF chromatin remodeling in mouse ES cells | 350,000 tested, 2% active | reporter increase, % at 12.5 µM | Bmi1-luciferase knock-in reporter, 24 h; 100% = twice the neutral-well signal; in the data active means activation above about 40%; inconclusive means no clear call, values can overlap the other calls;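 further: 0% = median of the plate's neutral control wells and 100% = double that signal; a rise in the Bmi1 reporter signal indicates esBAF inhibition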
# SMARCA2 act: activators of SMARCA2 function | activation, % at 9.1 µM | MG213 cells, MMTV-luciferase reporter, dexamethasone, overnight | AID 652017 | 370,000 tested, 1% active; in the data active means activation above about 7.8%;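 further: 0% = vehicle wells and 100% = reference activator wells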
# HSF1 inh: HSF1 inhibition; NIH3T3-HGL HSE-luciferase, MG132-induced, luminescence 8 h; hits give low values; activity change, negative = inhibition, % at 7.5 µM (by protocol); 300,000 tested, 0.77% active; AID 2098;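 active means more than half of replicate wells show activity change below -50%, luminescence cut by over half; inconclusive means some wells, but at most half, below -50%; inactive means no replicate well below -50%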;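 further: luciferase reports HSF-1 transcriptional activity via heat shock element; 0% = median of DMSO wells and -100% = zero luminescence signal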
# HSF1 activator: increases HSF-1 driven luciferase reporter signal | NIH3T3-HGL HSF-1 luciferase reporter, MG132, 8 h; 100% = twice DMSO control signal | activation, % at 9 µM | AID 504408 | 300,000 tested, 1.7% active;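 active means mean replicate activation of at least 50% with a set share of replicates each reaching 50%; inconclusive means only one of those two conditions met; inactive means mean below 50% and too few replicates reaching it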;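 further: 0% = median of the neutral control wells and 100% = twice that signal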
# MITF TRPM1 HTS: increases MITF-driven TRPM1 promoter luciferase signal; SK-MEL-5 TRPM1-promoter luciferase, 24 h; % of positive control, neutral wells = 0; activation, % at 12.5 µM; 300,000 tested, 0.75% active;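 active means mean activation of at least 80% with every replicate also reaching 80%; inconclusive means mean reaches 80% but some replicate falls short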;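 further: 0% = neutral control wells and 100% = parthenolide positive control wells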
# Wnt act: activates Wnt/beta-catenin signaling in a reporter cell assay. AID 743398. activator, plate reader. activation, % at 9.35 µM. 300,000 tested, 1.2% active; in the data active means activation above about 30%, passing the limit was not always enough; inconclusive means no clear call, values can overlap the other calls;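 further: 0% = neutral control wells and 100% = positive control wells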
# Numbers without * were called inactive; ? = inconclusive; . = no result shown. Hits are enriched below; roughly 4.3% of the tested compounds scored in any of these assays.
SMILES,esBAF inh,SMARCA2 act,HSF1 inh,HSF1 activator,MITF TRPM1 HTS,Wnt act
Cc1nc(NCc2ccccc2)sc1C(=O)Nc1ccccc1,59*,4,2,-3,54,6
Cn1c(N)c(S(=O)(=O)N2CCCC2)c(=O)n(C)c1=O,8,-1,1,-6,1,30*
Cc1c(/C=N\NC(=O)c2ccc(F)cc2)cnn1C,.,1,10,-2,-6,.
CCOC(=O)c1c(C)[nH]c(C(=O)OCC(=O)c2ccccc2)c1C,45*,5,-1,-24,122*,49*
Cc1ccc(-n2ncc3c(NCc4ccccc4)ncnc32)cc1,36,6,6,13,47,.
COc1ccc(NS(=O)(=O)c2cc(NC(=O)c3cccc(OCc4c(C)noc4C)c3)ccc2OC)cc1,3,-3,18,57*,-3,-10
C[C@@H]1CN([C@@H](C)CO)C(=O)c2cc(NC(=O)c3ccccc3)ccc2O[C@@H](C)CCCCO[C@@H]1CN(C)S(=O)(=O)c1ccc(Cl)cc1,3,.,.,.,.,.
COc1ccc(NC(=O)c2ccccc2)cc1,21,7,.,.,108*,28
Cc1cc(C(=O)Nc2ccc3c(c2)C(=O)N(C)[C@H]2CC[C@@H](CC(=O)N[C@@H](C)c4ccccc4)O[C@H]2CO3)no1,11,.,.,.,.,.
O=C(Nc1ccc2c(c1)OCO2)c1ccc2nc[nH]c2c1,49*,6,5,19,77,.
Oc1sc(C=Nc2ccc(F)cc2)c2ccccc12,28,2,18,24,29,42*
CCc1cc(-c2ccc3c(c2)COc2c4ccccc4nn2-3)on1,3,3,-13,-7,73,20
COC(=O)c1sccc1NC(=O)Nc1ccc(Cl)c(Cl)c1,-6,3,47,66*,29,.
CCN(CCCNC(=O)COc1cc(=O)n(C)c2ccccc12)c1cccc(C)c1,-3,-4,131,162*,.,.
Oc1ccc2ccccc2c1CN1CCN(C/C=C/c2ccccc2)CC1,-9,-2,128,185*,.,0
O=C(NCc1ccccn1)Nc1ccc(Cl)cc1Cl,.,4,26,42,53,14
c1csc(COc2ccccc2CNC2CCCCC2)c1,.,1,-1,13,6,17
CCc1ccc(NC(=O)NC2CCCCCCC2)cc1,58*,6,.,.,95*,19
CC(=O)Nc1ccc(S(=O)(=O)NCc2ccc(C(=O)NCc3ccc4c(c3)OCO4)cc2)cc1,-11,-2,-62*,-72,7,.
C[C@@H]1CN([C@@H](C)CO)C(=O)Cc2cc(NC(=O)Cc3cn(C)c4ccccc34)ccc2O[C@H]1CN(C)S(=O)(=O)c1ccc(Cl)cc1,13,.,.,.,.,.
O=[N+]([O-])c1cccc(CSc2nc3ccccc3[nH]2)c1,.,4,4,24,35,.
O=C(OCc1cc(=O)n2cc(Br)ccc2n1)C1COc2ccccc2O1 (centres undefined),0,0,-49,-59,-4,-1
COCCCNC(=O)Cn1cnc2sc(C)c(S(=O)(=O)N3CCN(c4ccccc4OC)CC3)c2c1=O,1,-3,-72*,-78,7,-2
O=C(/C=C/c1ccc(-c2ccccc2[N+](=O)[O-])o1)c1ccco1,.,5,35,43,-8,172*
CN1CCN(NC(=O)c2cccc(S(=O)(=O)N3CCCCCC3)c2)CC1,-1,-2,-6,3,2,-1
SMILES,esBAF inh,SMARCA2 act,HSF1 inh,HSF1 activator,MITF TRPM1 HTS,Wnt act
Clc1cccc(N/N=C/c2ccncc2)c1,.,1,-9,-3,101*,9
O=C(Nc1ccc2c(c1)nc1n2CCSC1)c1ccccc1,-20,4,10,29,22,12
COc1ccc(-c2nnc(NC(=O)C(C)C)s2)c(OC)c1,42*,3,11,13,46,34*
COc1ccc(NC(=O)c2ccc(Br)o2)cc1,.,6,24,38,78,?
CCCc1nnc2c(N(C)S(=O)(=O)c3ccccc3)nc3ccccc3n12,.,-4,-1,32,13,.
Cc1noc(C)c1S(=O)(=O)N(C)C[C@@H]1OCCCC[C@@H](C)Oc2ccc(NC(=O)Nc3cccc4ccccc34)cc2C(=O)N([C@@H](C)CO)C[C@H]1C,7,.,.,.,.,.
Cc1ccc(S(=O)(=O)Nc2ccc(-c3nc4ccc(C)cc4s3)cc2)cc1,.,1,4,-8,14,1
COC(=O)C[C@@H]1C[C@H]2c3cc(NC(=O)Nc4ccc(F)cc4)ccc3O[C@H]2[C@H](CO)O1,6,.,.,.,.,.
COc1ccccc1C(=O)Nc1ccncc1,-3,0,4,-7,3,1
COc1ccc(-c2cn3c(C)c(C(=O)Nc4cccc(C)n4)sc3n2)cc1,55*,3,9,6,13,-1
COc1ccccc1CNC(=O)c1ccc2nc3[nH]c4ccccc4c3nc2c1,26,1,6,10,-1,3
C[C@@H]1CN([C@H](C)CO)C(=O)c2cc(-c3cccnc3)cnc2O[C@@H]1CN(C)C(=O)C1CCC1,-1,.,.,.,.,.
Clc1ccc(Oc2cnc3ccccc3n2)cc1,10,1,-15,-13,60,3
CC1CCN(CCCNC(=O)c2ccc3c(=O)n(Cc4ccc(Cl)cc4)c(=S)[nH]c3c2)CC1,-3,-2,25,79*,-25,-1
CN(C)c1cccc(C(=O)n2cc(C(=O)c3cc(F)ccc3O)cn2)c1,52*,7.8*,-25,-42,10,.
C[C@H]1CN([C@@H](C)CO)C(=O)Cc2cc(NS(=O)(=O)c3cn(C)cn3)ccc2O[C@H]1CN(C)Cc1ccc(-c2ccccc2)cc1,-3,.,.,.,.,.
CCn1c(SC(C)C(=O)NC2CCCC2)nc2cc(S(N)(=O)=O)ccc21 (centres undefined),-5,1,.,.,-9,48*
O=C(C[C@H]1C[C@H]2c3cc(NC(=O)C4CCOCC4)ccc3O[C@H]2[C@H](CO)O1)NC1CCCCC1,0,.,.,.,.,.
Cn1cc([N+](=O)[O-])c(C(=O)Nc2ccc(-c3nc4ccccc4o3)cc2)n1,.,2,281,285*,-44,4
Cc1cccc(-n2ncc3c(NCc4cccnc4)ncnc32)c1,88*,2,25,31,67,21
CCC(=O)N[C@@H]1CC[C@@H](CC(=O)OC)O[C@H]1CO,1,.,.,.,.,.
C[C@H](CO)N1C[C@H](C)[C@H](CN(C)Cc2ccncc2)OCCCC[C@H](C)Oc2ccc(NC(=O)Nc3ccc4c(c3)OCO4)cc2C1=O,73*,.,.,.,.,.
COc1ccc(CN(C)C[C@@H]2OCCCC[C@H](C)Oc3ccc(NC(=O)c4ccncc4)cc3C(=O)N([C@H](C)CO)C[C@@H]2C)cc1,-6,.,.,.,.,.
C[C@@H]1CN([C@@H](C)CO)C(=O)c2cc(NC(=O)CCC(F)(F)F)ccc2O[C@@H](C)CCCCO[C@H]1CN(C)S(=O)(=O)c1cccs1,-4,.,.,.,.,.
CCCNC(=O)Nc1ccc2c(c1)OC[C@H](C)N(C(=O)C1CCOCC1)C[C@H](C)[C@@H](OC)CN(C)C2=O,-5,.,.,.,.,.
Cc1cc(C)n(-c2nnc3c4ccccc4n(C)c3n2)n1,.,5,27,24,.,48*
COC(=O)Cn1ncc2c(C)n(Cc3ccccc3)c(C)c2c1=O,52*,1,-4,2,38,11
